Screening results: PubChem, NMMLSC
In the library only some 0.89% were active in any assay of this set; here they are far more common.
LAP4 TOR yeast = modulators of TOR pathway LAP4-GFP in S. cerevisiae. S. cerevisiae LAP4-GFP multiplex, flow cytometry GFP, 3 h; median GFP as percent of DMSO wells. GFP response vs DMSO, % at 10 µM. 320,000 compounds, 0.34% hits. AID 2023;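 active = GFP response vs DMSO above a set limit, about the screen mean plus 3 SD, cut at about 150% in these data; inconclusive = under 70 cell events counted for the yeast strain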
CIT2-GFP yeast = modulators of TOR pathway CIT2-GFP in S. cerevisiae; GFP response vs DMSO, % at 10 µM; S. cerevisiae CIT2-GFP strain, flow cytometry, 3 h; 100 means same as DMSO wells; 320,000 compounds, 0.065% hits; AID 2029;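 active = GFP response relative to DMSO above a set limit, near the screen mean plus 3 SD, cut at about 150% in these data; inconclusive = Fewer than 70 cells measured for a yeast strain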;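 note: ratio of well median GFP fluorescence to mean of DMSO wells on the plate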
MEP2-GFP yeast = alters MEP2-GFP fluorescence in TOR pathway yeast screen; S. cerevisiae MEP2-GFP strain, flow cytometry GFP, 3 h; 100% = DMSO control level; GFP response vs DMSO, % at 10 µM; 330,000 compounds, 0.51% hits;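 active = GFP response versus DMSO above a set limit, roughly screen mean plus 3 SD, cut at about 180% in these data; inconclusive = fewer than 70 cells counted for a yeast strain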;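 note: median GFP fluorescence of the barcode-gated MEP2-GFP cells per well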
AGP1-GFP MLPCN = alters AGP1-GFP fluorescence in TOR pathway yeast screen | S. cerevisiae AGP1-GFP multiplex flow cytometry, 3 h; GFP as percent of DMSO wells | GFP response vs DMSO, % at 10 µM | 320,000 compounds, 0.02% hits | AID 2066;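 active = GFP response relative to DMSO above a set limit, near screen average plus 3 SD, cut at about 150% in these data; inconclusive = fewer than 70 cells counted for the yeast strain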;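 note: median GFP channel fluorescence of the gated AGP1 strain per well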
RPL19A-GFP yeast = yeast TOR pathway RPL19A-GFP modulation. S. cerevisiae RPL19A-GFP strain, flow cytometry, 3 h; hits give low values. 330,000 compounds, 0.3% hits. AID 2025. percent response vs DMSO, % at 10 µM;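 active = percent response vs DMSO below 50%; inconclusive = fewer than 70 events counted for the yeast strain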;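 note: median channel GFP fluorescence of the barcoded RPL19A-GFP strain; ratio of sample median GFP to plate DMSO average so 100% = DMSO; lower means less RPL19A-GFP as with rapamycin TOR inhibition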
Numbers without * were called inactive; u = inconclusive; x = no result given; ! = a repeat was not active; [ ] = remark or other dose.

SMILES	LAP4 TOR yeast	CIT2-GFP yeast	MEP2-GFP yeast	AGP1-GFP MLPCN	RPL19A-GFP yeast
CC(C)N1CC(C(=O)Nc2cc(Cl)cc(Cl)c2)CC1=O (stereo not given)	83	94	105	86	95
COc1cc(NC(=O)c2cnc(N)o2)cc(C(=O)Nc2cccc(C(F)(F)F)c2)c1	88	97	98	100	97
Nc1ccc(N2CCCCC2)c(S(=O)(=O)Nc2ccc(Cl)cc2)c1	106	104	102	105	100
CN(C)c1ccc(N=Cc2nc(-c3ccccc3)oc2OC(=O)c2cccc(Br)c2)cc1	98	106	109	97	102
CC1(C(=O)OCc2cc(=O)n3cc(Br)ccc3n2)CC1(Cl)Cl (stereo not given)	164*	59	90	88	84
Cc1ccc(S(=O)(=O)N/N=C/c2cnn(C)c2C)cc1	100	98	102	101	x
C=CCn1c(SCC(=O)Nc2ccccc2OC)nc(O)c(CC)c1=O	98	96	102	97	96
COc1cc(/C=N/Nc2nc(C)cc(=O)[nH]2)ccc1O	109	145	185*	98	111
Cc1ccc(-n2nc(C)c3c(C)c(CCC(=O)O)c(C)nc32)cc1	151*	134	185*	91	105
COc1ccc(/C=C2\N=C(C)OC2=O)cc1OC	x	66	79	63	85
Cc1cccn2c(=O)c3cc(C(N)=S)c(=N)n(CCCN4CCOCC4)c3nc12	101	103	146	96	25*
Cc1oc(-c2ccc(Cl)cc2)cc1C(=O)/C(C#N)=C/Nc1ccccc1	110	99	104	98	96
COc1ccc(N=Cc2cc(Cc3ccccc3Cl)cc([N+](=O)[O-])c2O)cc1OC	107	107	234*	77	98
S=C(Nc1ccccc1Cl)N(CCCN1CCOCC1)Cc1ccccn1	93	100	96	94	96
CC(=O)NCC1=C(NC(C)=O)C2CC1C(C)(C)C2C (stereo not given)	67	u	600*[may fluoresce violet]	u	27*[may fluoresce violet]
COc1ccnc(N=CNOCc2ccc(Cl)cc2)c1C#N	89	u	226*[may fluoresce violet]	20	45*[may fluoresce violet]
Cn1c(C(=O)O)cc2c(=O)n3ccccc3nc21	89	120	209*	101	49*
CN1CCN(C(=O)C2CCCN(c3ncnc4c3nc3n4CCCCC3)C2)CC1 (stereo not given)	103	107	107	104	105
CCOP(=O)(OCC)C(Nc1cccc([N+](=O)[O-])c1)c1ccc(N(C)C)cc1 (stereo not given)	103	86	103	77	86
O=C(Nc1ccccc1NC(=O)c1ccco1)c1ccccc1	76	u	495*[may fluoresce violet]	u	41*[may fluoresce violet]
CCN(CC)CCN(C(=O)c1cccc(N2C(=O)CCC2=O)c1)c1nc2cc3c(cc2s1)OCO3	108	109	100	104	95
Cn1nnnc1N=N/C(=N/Nc1ccccc1)c1ccccc1	150*	86	95	98	96
CCC1C(=O)N(c2nc(C)cc(C)n2)N=C1C (stereo not given)	97	u	180*[may fluoresce violet]	u	15*[may fluoresce violet]
CCN(CC(O)Cn1c2ccccc2c2ccccc21)S(=O)(=O)c1ccc(F)cc1 (stereo not given)	153*	110	152	101	104
C#CCOCCOCCOCCNc1nc(N2CCN(C(=O)[C@H](CCCCN)n3cc([C@@H](N)CC(C)C)nn3)CC2)nc(N2CCN(C(=O)[C@H](Cc3ccc(O)cc3)n3cc([C@@H](N)CC(C)C)nn3)CC2)n1	113	99	92	94	100
SMILES	LAP4 TOR yeast	CIT2-GFP yeast	MEP2-GFP yeast	AGP1-GFP MLPCN	RPL19A-GFP yeast
CCCC(=O)N1CCN(c2nc3ccccc3s2)CC1	91	92	90	89	89
CCCn1nnc(NC(=O)c2ccc(-c3ccccc3)cc2)n1	120	95	108	96	100
C=CCn1c(SCC(=O)NC(=O)NCCC)nnc1C1CCCCC1	93	97	100	95	x
Cc1ccccc1N(C(=O)CCCC(=O)Nc1ccccn1)C(C(=O)NC1CCCC1)c1ccc(O)cc1 (stereo not given)	100	104	107	105	99
Cc1ccc(S(=O)(=O)NCCc2ccncc2)cc1	100	u	223*[may fluoresce violet]	17	62
Cc1ccc(NC(=O)c2cc(-n3cnnc3)ccc2Cl)cc1	105	104	98	94	108
O=c1cc(-c2c(F)c(F)c(F)c(F)c2F)oc2ccccc12	93	111	105	105	101
COC(=O)c1scc(C)c1NC(=O)/C=C/C(=O)O	101	106	84	106	95
Cc1cc(C)c(C(=O)Cn2cnc3cc([N+](=O)[O-])ccc3c2=O)cc1C	90	87	196*	27	105
O=C(Nc1ccc(S(=O)(=O)N2CCCCC2)cc1)C1CCCCC1	83	u	256*[may fluoresce violet]	17	61
COc1ccc(OCC(=O)N2CCN(S(=O)(=O)c3ccc(Cl)s3)CC2)cc1	102	101	96	100	96
CCn1c(=O)cc(OCC(=O)NCc2cccnc2)c2ccccc21	76	u	240*[may fluoresce violet]	u	18*[may fluoresce violet]
O=[N+]([O-])c1ncccc1OCc1ccc(-c2ccccc2)cc1	132	156*	156	99	104
O=C(NC(=S)NCCc1ccc(Cl)cc1)c1ccco1	105	92	102	90	96
Nc1nc(N)c(N=Nc2ccc(C(=O)O)cc2)c(N)n1	98	102	106	93	102
CC(C)Nc1ncnc2c1cnn2Cc1ccc(Cl)cc1	90	u	247*[may fluoresce violet]	15	64
COCCNCC(O)CON=C1c2ccccc2-c2ccccc21 (stereo not given)	95	u	170	22	48*[may fluoresce violet]
O=C1NC(=Nc2ccccc2Cl)S/C1=C\c1cccc([N+](=O)[O-])c1O	80	102	102	80	97
O=S(=O)(Nc1ccc(N2CCCCC2)cc1)c1ccc(F)cc1F	118	94	95	105	101
C#CCn1cnc2c(cnn2-c2ccc(C)c(C)c2)c1=O	104	101	99	92	95
COc1ccc(CCC(=O)NC2CCCc3ccccc32)cc1OC (stereo not given)	71	u	236*[may fluoresce violet]	u	28*[may fluoresce violet]
Cc1ccc(CC2CC(=O)N(CCc3ccc4c(c3)OCO4)C2=O)cc1 (stereo not given)	88	u	214*[may fluoresce violet]	x	37*[may fluoresce violet]
CCC12C(=O)C(CC)(C(c3ccccc3)=C1c1ccccc1)[C@@H]1C(=O)N(c3ccccc3)C(=O)C12 (stereo not given in full)	90	91	97	99	102
CCOC(=O)C1=C(N)OC2=C(C(=O)CCC2)C1c1cccnc1 (stereo not given)	81	u	295*[may fluoresce violet]	u	x
CCn1c(=O)c2c(nc(SCC(=O)N3CCC(C)CC3)n2C)n(C)c1=O	81	u	364*[may fluoresce violet]	u	49*[may fluoresce violet]
